Out of some 420,000 compounds screened, about 50,000 (12%) were called active. Roughly 26% stayed inconclusive and do not appear here. Calls follow the shape of the dose curve; as a rule, active = well fitted inhibition curve with a large enough effect; inconclusive = small, poorly fitted or top-dose-only effect; inactive = flat fitted curve, though single readings scatter. What follows is part of a selection rich in actives, with near analogues and random picks from the rest. A call without a number means that no potency is given here.
assay: qHTS for Inhibitors of human tyrosyl-DNA phosphodiesterase 1 (TDP1): qHTS in cells in presence of CPT; conditions: chicken DT40 Tdp1-/-;hTDP1 cells + 20 nM CPT, ATP luminescence, 48 h; series mostly up to 46.2 µM; also: nearly all actives have a fitted effect of over 55% in size
Outline: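 Chicken DT40 Tdp1-/- cells stably complemented with human TDP1 were seeded at 400 cells/well in medium containing 20 nM camptothecin, exposed to pin-transferred compounds, and grown at 37 °C for at least 48 hr. Viability was read as ATP luminescence.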
Potency is read from the fitted curve at half-maximal effect.

Structure (SMILES)	Potency
Cc1cc(C)cc(C(=O)NC2C(=O)N3C(C(=O)O)=C(CSc4nnc(C)s4)CSC23)c1 (stereo unspecified)	inactive
COc1cccc(/C=N/NC(=O)c2[nH]nc3c2CCc2ccccc2-3)c1O	2.31 µM (active)
COc1ccc(-c2cc(C(=O)NC(Cc3c[nH]c4ccccc34)C(=O)O)c(C)o2)cc1OC (stereo unspecified)	29.1 µM (active)
Cc1ccccc1CN1CCN(CC(=O)NCc2ccccn2)C1=O	inactive
CCOc1ccc(CN2CCCN(C)CC2)cc1	inactive
Cc1c(Cl)cccc1NC(=O)C(=O)NCCc1csc2nc(-c3ccccc3F)nn12	18.4 µM (active)
Cc1nn(C)cc1/C=C1\CCC/C(=C\c2cn(C)nc2C)C1=O	15.8 µM (active)
Cc1ccnc(NC(=O)CCNS(=O)(=O)c2ccc(C)c(C)c2)c1	inactive
O=C(NC(Cc1ccccc1)C(=O)N1CCCC(C(F)(F)F)C1)c1ccccc1 (stereo unspecified)	inactive
CCc1nc2c(OCC(=O)C(C)(C)C)cccn2c1N(C)C(=O)c1ccccc1F	inactive
Cc1cc(NC(=O)COc2ccccc2C#N)no1	inactive
O=C(Nc1ccc(Cl)cc1)c1csc([C@@H]2O[C@H](CO)[C@H](O)[C@H](O)[C@H]2O)n1	inactive
O=C(NCCS(=O)(=O)c1ccc(Br)cc1)c1ccccc1Cl	inactive
CC(=O)CCC(=O)c1ccc2ccccc2c1	inactive
CCCCn1c(N)c(N(CC(C)C)C(=O)c2cccc(S(=O)(=O)N3CCN(C(C)=O)CC3)c2)c(=O)[nH]c1=O	inactive
O=C1NC[C@@H](CCCCN2CCN(CCc3ccc(O)cc3)C(=O)C2=O)N(CC2CCCCC2)C1=O	inactive
CCc1ccc(NC(=O)c2sc3nc4c(cc3c2N)CN(CC)CC4)cc1	23.1 µM (active)
O=C(CCc1ccc(S(=O)(=O)NC2CCCCC2)cc1)NCc1ccccc1	inactive
CC(C)Oc1ccc(CN2CCC(n3nccc3NC(=O)c3cccnc3)CC2)cc1	inactive
Cc1cccc(C(=O)NNC(=O)CSc2nnc(C(C)C)n2C)c1	inactive
Cc1cc(N/N=C/c2ccccc2F)c2ccccc2n1	inactive
Cc1ccc(S(=O)(=O)N2CCCCC2)cc1C(=O)N1CCN(CCO)CC1	inactive
Cc1c(C(=O)Nc2cccc(Cl)c2)cn2c(nc3ccccc32)c1C#N	16.4 µM (active)
Cc1ccc(C)c(NC(=O)C2CCCN(S(=O)(=O)c3cn(C)cn3)C2)c1 (stereo unspecified)	inactive
c1csc(-c2nnc(COc3ncnc4sccc34)o2)c1	inactive
CCCn1nc2cc(C(=O)NCc3ccccc3)ccc2c1OCC	inactive

From PubChem BioAssay AID686979 (National Center for Advancing Translational Sciences (NCATS), 2013)
